# Assay outcomes as filed in PubChem.
# D2 ag-1 – HTS Assay for Allosteric Agonists of the Human D2 Dopamine Receptor: Primary Screen for Agonists; D(2) dopamine receptor (Homo sapiens), P14416; HEK293 T-REx D2 cells, calcium flux agonist mode; activation, % at 2 µM; 0.53% of 340,000 active; AID 485358, 2010;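 active = activation over 3 SD above normal in the single-dose calcium agonist read, cut at about 30% in these data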; also: 0% is about no effect
# Target sequence (P14416 whole entry, looked up): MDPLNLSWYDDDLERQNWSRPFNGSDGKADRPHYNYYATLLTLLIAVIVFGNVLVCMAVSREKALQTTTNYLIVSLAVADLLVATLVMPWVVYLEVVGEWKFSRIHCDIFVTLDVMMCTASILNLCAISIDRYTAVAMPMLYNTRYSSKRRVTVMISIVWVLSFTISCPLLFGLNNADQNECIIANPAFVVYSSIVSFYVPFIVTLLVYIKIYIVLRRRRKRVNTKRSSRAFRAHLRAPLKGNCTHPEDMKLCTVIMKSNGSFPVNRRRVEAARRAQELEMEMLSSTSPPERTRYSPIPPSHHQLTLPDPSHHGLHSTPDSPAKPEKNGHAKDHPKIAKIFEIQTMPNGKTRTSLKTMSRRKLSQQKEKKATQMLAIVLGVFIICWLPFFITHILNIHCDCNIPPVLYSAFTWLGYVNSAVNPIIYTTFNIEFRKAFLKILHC
#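 Tetracycline-induced HEK293 T-REx cells with force-coupled D2 receptor, plated overnight at 30 C, loaded with no-wash calcium dye. After a 10 s baseline, compound was pin-added and calcium flux read kinetically for 180 s; calcium rises flagged agonists.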
# D2 PAM-1 – HTS Assay for Positive Allosteric Modulators of the Human D2 Dopamine Receptor: Primary Screen for Potentiators; D(2) dopamine receptor (Homo sapiens), P14416; HEK293 T-REx D2, calcium flux, EC20 dopamine potentiation; potentiation, % at 10 µM; 0.34% of 340,000 active; AID 485347, 2010;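 active = potentiation over 3 SD above the plate norm, cut at about 30% in these data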; also: 0% is about no effect
#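 Using a no-wash calcium dye in inducible, force-coupled HEK293 Trex cells expressing D2, we tracked fluorescence each second for 180 s after compound, then for 180 s after EC20 dopamine to detect augmented signalling.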
# D2 antag – HTS Assay for Allosteric Antagonists of the Human D2 Dopamine Receptor: Primary Screen for Antagonists; D(2) dopamine receptor (Homo sapiens), P14416; AID 485344, 2010; inhibition, % at 10 µM; HEK293 TREx D2 cells, calcium flux, dopamine EC80; 2% of 340,000 active; in the data active = inhibition above about 30%; inactive = below that, where a call was filed; also: 0% is about no effect
#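 Cells plated overnight at 30 C with tetracycline; no-wash calcium dye, 30–90 min RT; 10 s baseline; compound pinned; 180 s read; EC80 dopamine added; another 180 s read.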
# D2 PAM-2 – Beta-Arrestin HTS for Positive Allosteric Modulators of the Human D2 Dopamine Receptor: Potentiators. DiscoveRx D2 beta-arrestin cells, luminescence, 90 min; 100% = 57 uM dopamine signal. D(2) dopamine receptor (Homo sapiens), P14416. 0.23% of 360,000 active. AID 624464, 2012. potentiation, % (concentration not given with the values); in the data active = potentiation above about 50%; inconclusive = mostly about 30% to 49%
#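 PathHunter D2 cells, attached overnight at 37 deg C, received compound in DMSO plus dopamine at EC20 (50 nM final) for 90 min at 37 deg C. Beta-arrestin recruitment was read as luminescence after 1 h with detection reagent at ambient temperature.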
# D2 ag-2 – Beta-Arrestin HTS for Positive Allosteric Modulators of the Human D2 Dopamine Receptor: Agonists | activation, % (no concentration beside the values) | D(2) dopamine receptor (Homo sapiens), P14416 | 0.084% of 360,000 active | AID 624465, 2012 | DiscoveRx PathHunter D2 beta-arrestin, luminescence, 90 min; 100% = 57 uM dopamine signal; in the data active = activation above about 40%; inconclusive = between about 15% and that limit
#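 Agonist mode: compounds alone added to overnight-plated D2 PathHunter cells for 90 min at 37 C, with 57 uM final dopamine (EC100) defining full response. Beta-arrestin recruitment detected by chemiluminescent reagent, read after 1 h at ambient temperature.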
# Numbers without * were called inactive; ? = inconclusive; · = no result given. This is a sample that favours compounds with a hit; in the whole collection about 2.4% have one here.
SMILES,D2 ag-1,D2 PAM-1,D2 antag,D2 PAM-2,D2 ag-2
COc1cc(C2C(=O)N(C3CCCCC3)CC(=O)N2CCC2=CCCCC2)ccc1OC(C)C (stereo unspecified),1,8,·,·,·
CCOC(=O)C1CCCN(Cc2nc(Cc3cccc(F)c3)no2)C1 (stereo unspecified),2,-4,-23,-13,-2
O=C(CSc1nc2[nH]ncc2c(=O)n1-c1ccccc1)N1CCCCCC1,-1,14,-11,·,·
Fc1ccc(NC(=S)NCCc2ccc(Cl)cc2)cc1,-1,-2,32*,-15,-1
Cc1cc(C)nc(N/N=C/c2ccccc2)n1,1,6,44*,-5,-3
Cc1cc(C)nc(Sc2c(C)n[nH]c2C)n1,1,-3,32*,-9,1
CC(=O)c1ccc(NC(=O)c2ccc3nc(-c4ccco4)c(-c4ccco4)nc3c2)cc1,·,·,·,76*,13
CC(=O)c1cccc(Nc2ncnc3c2cnn3C)c1,-1,-4,·,·,·
O=C(CN1C(=O)COc2ccc(S(=O)(=O)N3CCCCCC3)cc21)N1CCN(c2cccc(Cl)c2)CC1,1,-12,·,·,·
CCOc1ccc(/C=C2\CCC(C3CCCC3)C2=O)cc1 (stereo unspecified),-1,-3,37*,0,2
Cc1cc(C)c(OCCCCN(C)Cc2ccccc2)c(C)c1,-1,-25,33*,-83,-4
COc1ccc(C(=O)Nc2ccc([N+](=O)[O-])cn2)cc1OC,0,-20,17,-27,0
Cc1ccc(Cn2ccc(NC(=O)c3cc(-c4ccc(Cl)c(Cl)c4)on3)n2)cc1,1,-2,·,·,·
COc1ccc(/C=C/C(=O)O/N=C(\N)c2cccnc2)cc1OC,-2,-3,-6,16,6
O=C(CCN1CCN(C/C=C/c2ccccc2)CC1)Nc1ccccc1F,3,-2,-15,-15,3
Cc1cc2c(cc1NC(=O)c1ccccc1C)n(C)c(=O)c(=O)n2C,1,-8,·,·,·
CC(C)N1CCc2c(sc(NC(=O)CCS(=O)(=O)c3ccccc3)c2C#N)C1,0,9,34*,-3,-4
Cc1ccc(S(=O)(=O)N2CCOCC2)cc1C(=O)OC1CCOC1=O (stereo unspecified),0,-10,41*,-25,-4
COC(=O)c1ccc(C(c2c(N)n(CC(C)C)c(=O)[nH]c2=O)N2CCN(c3ccccc3)CC2)cc1 (stereo unspecified),·,·,·,-3,1
COc1ccccc1NC(=S)N(CCCN(C)C)Cc1cc2cc3c(cc2[nH]c1=O)OCO3,·,15,-7,-3,-4
COc1cccc(CC(=O)Nc2sc3c(c2C(N)=O)CCCC3)c1,0,-9,39*,-1,2
CC1=C(C(=O)Nc2cccnc2)C(c2ccccc2)n2nc(SCc3ccccc3F)nc2N1 (stereo unspecified),0,16,·,·,·
CCOC(=O)N/N=C/c1cc(OC)c(O)c(OC)c1,0,-7,-15,-10,4
C=C(C)c1cccc(C(C)(C)NC(=O)NC2CCN(Cc3ccccc3)CC2)c1,0,-31,89*,-26,-6
COc1ccc(CNC(=O)Cn2c(=O)c3cccn3c3ccccc32)cc1,0,-11,·,·,·
SMILES,D2 ag-1,D2 PAM-1,D2 antag,D2 PAM-2,D2 ag-2
CCOc1cc(C)c(S(=O)(=O)NC2CC(C)(C)NC(C)(C)C2)cc1C,0,4,18,-7,-2
N#CC1(NC(=O)COC(=O)c2ncc(Cl)c(Cl)c2Cl)CCCCC1,1,7,-4,26,0
Cc1ccc(OCC(=O)c2c(N)n(C)c(=O)n(C)c2=O)c([N+](=O)[O-])n1,0,-2,33*,-2,-2
OCC1(CCc2ccccc2)CCCN(CCCc2ccccc2)C1 (stereo unspecified),0,-23,76*,-23,5
CCc1ccc(-c2cc(C)no2)cc1S(=O)(=O)NC(C)Cc1ccco1 (stereo unspecified),0,84*,5,0,2
CN1CCN(C(=O)CSc2nc(-c3ccco3)cc(C(F)(F)F)n2)CC1,-1,-6,-15,-15,1
Cc1cc(O)c(C(C)C)cc1NC(=O)Nc1ccc([N+](=O)[O-])cc1,·,·,·,-18,-3
CC(C)(CN1CCN(Cc2ccccc2)CC1)NS(=O)(=O)c1ccccc1,0,-29,41*,-22,-1
Cc1occc1C(=O)N/N=C/C=C/c1ccccc1[N+](=O)[O-],-1,-20,38*,-5,-4
Cc1ccccc1CN1CCN(CCCc2ccccc2)C(CCO)C1 (stereo unspecified),1,-22,38*,-26,5
O=C(CC1NCCc2ccccc21)Nc1ccccc1 (stereo unspecified),0,-19,-11,-20,2
Cc1ccc(C(=O)NC(=S)Nc2ccc3[nH]c(=O)[nH]c3c2)cc1,-1,3,46*,-12,1
O=C(c1cc(F)ccc1F)C1CCCN(C(=O)CCN2CCCCO2)C1 (stereo unspecified),1,2,32*,-4,0
COc1ccc(-n2nc(C(=O)Nc3cccc(C)n3)c3c4ccccc4n(C)c3c2=O)cc1,-1,0,·,·,·
O=C1C2C3C=CC(CC3)C2C(=O)N1c1ccc([N+](=O)[O-])cc1 (stereo unspecified),1,-2,-14,-1,1
COc1ccc(CCNC(=O)c2cc3sc(Cl)cc3n2C)cc1OC,-1,-7,63*,-3,-1
Cc1cc(C)c(S(=O)(=O)NCCOc2ccccc2)c(C)c1-n1cnnn1,3,41*,-30,-1,-2
Cc1ccc2nc(-c3cccnc3SCC(=O)N3c4ccccc4CC3C)[nH]c2c1 (stereo unspecified),0,-4,-5,-5,-2
CC(=O)N1CCc2cc(S(=O)(=O)CCC(=O)NCc3ccc(F)cc3)ccc21,2,-3,3,-24,-2
O=[N+]([O-])c1cc2c(cc1CN1CCN(c3ccccc3F)CC1)OCO2,6,-11,0,-2,-3
CC1CCC(NC(=O)CN2CCC(n3nnc4cc(F)ccc43)CC2)CC1 (stereo unspecified),1,-23,41*,-39,-2
COc1ccc(OC)c(NC(=O)NC2CCCCCCC2)c1,0,-17,10,-41,15
CCOc1ccc(-c2cccc(NS(=O)(=O)c3ccc(Cl)s3)c2)nn1,·,4,·,·,·
